Test results as given in PubChem BioAssay (NCATS).
Records with an inconclusive call do not appear. A call without a number means that no potency is given here. Calls of active or inactive are those of the source. The call rests on the fitted dose curve; in most records, active means well fitted curve in the direction sought with a large enough effect; inconclusive means small, poorly fitted or top-dose-only effect, or another doubt; inactive means no such curve, though single readings can be large; an effect the other way counts as inactive or inconclusive.

assay: Primary qHTS for inhibitors of nuclear receptor binding SET domain protein 2 (NSD2) in an isogenic RCH-ACV NSD2 p.E1099K mutant (9B) (AID 1645876); details: RCH-ACV NSD2 E1099K (9B) viability, CellTiter-Glo, 72 h; series mostly up to 44.9 µM
Further: nearly all actives have a fitted effect of over 70% in size.
Potency means the concentration at half of the fitted maximal effect.

Row | Structure (SMILES) | Potency
1 | O=c1[nH]c2ccccc2n1C1CCN(Cc2ccc(-c3[nH]c4cc5ncnc5cc4nc3-c3ccccc3)cc2)CC1 | 2.95 µM (active)
2 | NC1=NC(=O)N2CC12 (stereo not drawn) | inactive
3 | CC[C@@H](C(N)=O)N1CCCC1=O | inactive
4 | COC1=C[C@@H]2[C@@H]3Cc4ccc(OC)c(O)c4[C@]2(CCN3C)CC1=O | inactive

assay: Primary qHTS for inhibitors of nuclear receptor binding SET domain protein 2 (NSD2) in an RCH-ACV wild type WT cells (2C) (AID 1645877); details: RCH-ACV (leukaemia line) NSD2 WT (2C) viability, CellTiter-Glo, 72 h; series mostly up to 44.9 µM

Row | Structure (SMILES) | Potency
5 | O=c1[nH]c2ccccc2n1C1CCN(Cc2ccc(-c3[nH]c4cc5ncnc5cc4nc3-c3ccccc3)cc2)CC1 | 5.25 µM (active)
6 | NC1=NC(=O)N2CC12 (stereo not drawn) | inactive
7 | CC[C@@H](C(N)=O)N1CCCC1=O | inactive
8 | COC1=C[C@@H]2[C@@H]3Cc4ccc(OC)c(O)c4[C@]2(CCN3C)CC1=O | inactive
